Only some compounds are listed: those with a hit (about 8.7% of all), similar ones and a draw of the others.
Sfp inh: Sfp phosphopantetheinyl transferase inhibition; AID 1490; 3.5% of 310,000 active; Biochemical Sfp PPTase activity, qHTS; Potency, µM, for the others: largest response in the series, negative = inhibition, actives largely listed as inhibitors; Q9F4F7;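 also: the enzyme is Sfp with the accession as filed and its product quenches rhodamine fluorescence; 0% = enzyme reaction without inhibitor and -100% = no enzyme wells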
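Compounds were incubated with enzyme (final 15 nM) for 15 min at room temperature before substrate addition started the reaction. Fluorescence at 525 nm excitation, 598 nm emission was recorded immediately and after 30 minutes.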
12-LOX inh: inhibitors of human 12S-lipoxygenase ALOX12; P18054; Potency, µM (highest dose often 108 µM), inactives show at the highest dose activity change, negative = inhibition, actives largely listed as inhibitors; AID 1671190; 1.1% of 580,000 active; purified 12hLO, xylenol orange hydroperoxide absorbance; also: % is scaled to controls: 0 for no effect and ±100 for the full control effect
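Purified human 12hLO (150 nM final) in 25 mM Hepes, 0.01% Triton X-100, pH 7.0 was preincubated 15 min at room temperature with compound. Then 40 uM arachidonic acid was added, 30 min. Hydroperoxide was read by Fe-XO absorbance ratio 573/405 nm.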
HP1b binding inh: HP1-beta chromodomain-methylated histone interaction inhibition; AlphaScreen HP1-beta / biotin-H3K9me3 peptide binding; Potency, µM (series often up to 114 µM), without a hit: top-dose activity change, negative = inhibition, actives largely listed as inhibitors; P83916; 0.56% of 390,000 active; also: nearly all actives have a fitted effect of over 70% in size
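HP1-beta protein (50 nM final) preincubated 30 min at room temperature with biotinylated H3(1-18)K9me3 peptide (50 nM) in PBS pH 7.4, 0.01% Tween-20, then compound added for 30 min. AlphaScreen streptavidin donor/nickel chelate acceptor beads (10 ug/mL final), 30 min dark, luminescence read.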
JMJD2A Tudor: JMJD2A Tudor domain (human) inhibition | AlphaScreen JMJD2A-Tudor / H3K4me3 peptide binding | Potency, µM (top dose mostly 114 µM), for the others: at the highest dose activity change, negative = inhibition, actives largely listed as inhibitors | 4.4% of 390,000 active; also: % is scaled to controls: 0 for no effect and ±100 for the full control effect; nearly all actives have a fitted effect of over 50% in size
G9a block: blocks human histone lysine methyltransferase G9a; G9a H3K9 monomethylation, AlphaScreen, 2 h; Potency, µM (top dose mostly 102 µM), for the others: at the top dose activity, negative = inhibition, actives largely listed as inhibitors; Q96KQ7; 8.8% of 350,000 active; also: % is scaled to controls: 0 for no effect and ±100 for the full control effect; nearly all actives have a fitted effect of over 75% in size
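AlphaScreen detection with an anti-monomethyl H3K9 antibody quantified product after a 2 h room-temperature reaction containing 500 nM biotinylated H3K9 peptide, 20 µM SAM and 20 nM enzyme, which had been preincubated 15 min with compound.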
BAZ2B inh: BAZ2B (human) inhibition; Q9UIF8; AlphaScreen BAZ2B-H3K14Ac peptide displacement; Potency, µM (highest dose often 114 µM), for inactives: at the highest dose activity change, negative = inhibition, usual class: inhibitors; 4.4% of 360,000 active; AID 504333; also: % is scaled to controls: 0 for no effect and ±100 for the full control effect; nearly all actives have a fitted effect of over 60% in size
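BAZ2B 50 nM plus b-H3(5-23)K14Ac 50 nM, PBS pH 7.4/0.01% Tween-20, 30 min RT; compound added (max 110 uM), 30 min RT; streptavidin donor/Ni-chelate acceptor beads 10 ug/mL final, 20 min dark; AlphaScreen read.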
Starred values were filed as active, the others as inactive; ? = inconclusive; . = no result shown; ! = a repeat was not active; [ ] = remark or other dose. Calls follow the shape of the dose curve; as a rule, active = well fitted curve in the direction sought with a large enough effect; inconclusive = small, poorly fitted or top-dose-only effect, or another doubt; inactive = no such curve, though single readings can be large; an effect the other way counts as inactive or inconclusive. Potency is read from the fitted curve at half-maximal effect.

SMILES	Sfp inh	12-LOX inh	HP1b binding inh	JMJD2A Tudor	G9a block	BAZ2B inh
CCCCCCCCCCC(=O)N/N=C(/C)c1cccc(NC(=O)c2ccc(Cl)cc2Cl)c1	.	25%	.	.	.	.
O=C(c1cccc(-n2cccc2)c1)N1CCN(S(=O)(=O)c2ccccc2)CC1	.	-23%	13µM*	5.6µM*	5%[2.33 µM]	8.9µM*
COc1ccc(CC(=O)NNC(=O)c2cccs2)cc1OC	23%	1%	16%	32µM*	2%	-6%
COc1ccc(Cl)cc1NC(=O)COc1ccccc1Br	.	10%	.	.	.	.
CCNc1oc(COc2cccc(C)c2)nc1C#N	6%	14%	9%	-20%	-5%	-11%
COC(=O)[C@@H]1Cc2c([nH]c3ccccc23)[C@H]2C[C@@H](NCc3cccnc3)C[C@@H](c3ccc(OC(F)(F)F)cc3)N21	.	25%	.	.	.	.
CCc1ccc(C(=O)COC(=O)/C(=C\c2ccccc2)NC(C)=O)cc1	.	-5%	.	.	.	.
CC(C)c1ccc(NC(=O)N[C@H]2CO[C@H]3[C@@H]2OC[C@H]3OC(=O)Nc2cccc(C(F)(F)F)c2)cc1	.	1%	.	.	.	.
FC(c1nc2ccccc2[nH]1)C(F)(F)F (centres undefined)	1%	13%	34%	-12%	31%	-17%
Cn1c(CBr)c(C(=O)c2ccc([N+](=O)[O-])cc2)c(=O)n(C)c1=O	?	?	29%	-32%	28µM*	-35%
Cc1ccc(OCC(=O)N(C)CCc2ccccn2)cc1	-8%	?	-16%	10µM*	20%[2.33 µM]	?
COc1cc(C(=O)N2CCC(N3CCCCCC3)CC2)cc(OC)c1OC	.	?	?	7.1µM*	.	.
Cc1ccc(Oc2ccc(-c3nc(N)nc(N)n3)cc2)cc1	10%	-41%	17%	-31%	-14%[59 µM]	-2%
CCN(CC)C(=O)c1sc(NC(=O)C(C)Sc2nc(-c3ccccc3)cc(C(F)(F)F)n2)c(C(=O)OC)c1C (centres undefined)	.	-27%	-23%	-11%	3.5µM*	-5%
O=C(c1ccccc1)n1nc(NCc2cccs2)nc1NCc1cccs1	.	40%	.	.	.	.
COC(=O)c1sc(N2C(=O)c3oc4ccccc4c(=O)c3C2c2cccs2)nc1C (centres undefined)	-4%	?	21%	-4%	14µM*	-4%
O=C(OCCC12CC3CC(CC(C3)C1)C2)c1ccc(NCc2cc(O)ccc2O)cc1	.	5.6µM*	?	25µM*	.	.
Cc1ccccc1Nc1nc(-c2sc(NC(=O)c3cccc(Cl)c3)nc2C)cs1	-7%	.	.	.	22µM*	89µM*
Cc1ccc(C(=O)NNC(=O)c2ccc3ccccc3c2)cc1	.	0%	32%	-5%	.	.
COc1ccc(-n2cccc2/C=C/[N+](=O)[O-])cc1	?	?	45µM*	45µM*	40µM*	35µM*
COc1ccc(C(=O)COC(=O)c2ccc(Cl)nc2)cc1OC	.	9%	31%	-3%	?	9%
O=C1NCCCCCCN(C(=O)c2ccsc2)[C@H]2CCCC[C@@H]12	.	12%	.	.	.	.
Cc1cc(C)cc(Nc2nc(NC3CCCCCC3)nc3c2cnn3-c2ccccc2)c1	.	-3%	.	.	.	.
COCCNc1nnc(SCC(=O)Nc2cc(-c3ccccc3)nn2-c2ccccc2)s1	2%	-1%	15%	-36%	79µM*	-38%
O=C(OCC12CC3CC(CC(C3)C1)C2)c1cc([N+](=O)[O-])cc([N+](=O)[O-])c1	.	9%	.	.	.	.
SMILES	Sfp inh	12-LOX inh	HP1b binding inh	JMJD2A Tudor	G9a block	BAZ2B inh
COc1cccc(/C=C2/CCC(CN(C)C)C2=O)c1 (centres undefined)	.	?	?	79µM*	.	.
O=C(NC(=S)Nc1ccccn1)c1ccc([N+](=O)[O-])cc1	-29%	1%	9%	-23%	79µM*	-25%
Cc1cccc(NC(=O)CCS(=O)(=O)c2cc3c(cc2Cl)NC(=O)CO3)c1	26%	-30%	13%	16µM*	17%	-14%
CC1=C(c2ccc(C(C)C)cc2)S(=O)(=O)N=C1N1CCN(C(=O)c2ccco2)CC1	5%	-2%	-3%	45µM*	14%	-18%
COc1ccc2nc(N=Nc3c(O)ccc4ccccc34)sc2c1	3%	.	.	.	3.2µM*	2.8µM*
CC(=O)c1ccc(NC(=O)Cn2ccc3ccc(Cl)cc32)cc1	.	-8%	.	.	.	.
CCCCCCCCC1OC1CCCCCCCC(=O)O (centres undefined)	13%	-2%	.	.	.	.
O=C(NC1CCc2ccccc21)c1ccccn1 (centres undefined)	.	1%	.	.	.	.
Cc1cc(NC(=O)CSc2nnc(NC(=O)C3CC(=O)N(c4ccccc4C)C3)s2)no1 (centres undefined)	-11%	-12%	38%	2%	?	-2%
CCCCCC(=O)Nc1cc(S(=O)(=O)N2CCOCC2)ccc1N1CCCC1	16%	2%	22%	1%	28µM*	-10%
C=C(C)C(=O)OCCCCCCOc1ccc(C(=O)O)cc1	6%	0%	?	11µM*	10%[12.7 µM]	?
CCCCCC1=CCC/C1=N\NC(=O)c1cccnc1	.	4%	.	.	.	.
COc1cc(S(=O)(=O)N2CCOCC2)ccc1NC(=O)CSc1nnc(N)s1	3%	0%	43%	5%	45µM*	3%
COc1cccc2c1OCC(C(=O)N1CCC(NS(C)(=O)=O)CC1)C2 (centres undefined)	.	13%	.	.	.	.
O=C(NN1C(=O)/C(=C/c2ccc(O)cc2)SC1=S)c1cccc(O)c1	27%	27%	-15%	?	45µM*	?
COc1cccc(-c2ncc3ccccn23)c1	-8%	?	16µM*	3.5µM*	7.1µM*	35µM*
CCc1nnc([C@@H]2CC(F)(F)CN2C(=O)c2cnco2)o1	.	19%	.	.	.	.
O=C(CCCN1C(=O)/C(=C/c2ccc3c(c2)OCO3)SC1=S)Nc1ccc(C(=O)O)cc1	8%	14µM*	-2%	?	28%	-18%
CCOC(=O)c1c(-c2ccc(F)cc2)csc1NC(=O)C1CCCO1 (centres undefined)	22µM*	-28%	4%	23%	20µM*	8%
CC1=NC(=O)C(N=Nc2cccc(C(=O)O)c2)N1c1ccccc1 (centres undefined)	-4%	7.1µM*	-36%	?	?	50µM*
Cc1cc(C(=O)COC(=O)C2=NNC(=O)CC2)c(C)n1-c1ccc(OC(F)F)cc1	-20%	?	-14%	?	50µM*	-7%
COc1cc(C2C(=O)N(C3CCCC3)CC(=O)N2Cc2ccco2)ccc1OC(C)C (centres undefined)	-5%	-25%	-6%	-16%	79µM*	-32%
CC(C)NC(=O)C(C)Sc1nc(C(F)(F)F)nc2ccccc12 (centres undefined)	.	-3%	.	.	.	.
NS(=O)(=O)c1ccc(NC(=S)NCc2ccc(F)cc2)cc1	?	?	-17%	-13%	?	-37%
CCOC(=O)C1=C(O)/C(=C/c2ccc(OCC(=O)O)c(OCC)c2)SC1=Nc1ccccc1	12%	-23%	-6%	-33%	-34%	?
O=C1CCN(C(=O)c2ccco2)CCCCCCN1	.	49%	.	.	.	.
Cc1ccc(CNC(=O)Cc2nc(-c3cccs3)oc2C)cc1	.	11%	.	.	.	.
Cc1nc2c(c(-c3ccc(O)cc3)n1)CN(Cc1cncs1)CCC2	.	6%	.	.	.	.
